Data from PubChem BioAssay (EPA / NIEHS).
Active and inactive are the calls of the source. Rule for the calls: active = hit-call score of the fitted dose curve at least 0.9, where 1 is the maximum; inactive = score below 0.9.

How the values were obtained:
Conditions in all cases: mRNA level, 48 h; actives raise or lower the signal
[1] = read-out: Cytochrome P450 (CYP1A1), CYP1A1 (gene 1543); test: LTEA_HepaRG_CYP1A1: Life Technologies and Expression Analysis (LTEA) Assay for Cytochrome P450 (CYP1A1) using HepaRG (AID 2283454)
Summary of the method: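 HepaRG, 48 h post-plating switched to serum-free induction medium; 8-pt conc-response (top 100 uM, half-log, 0.5% DMSO), duplicates, 48 h. Lysis in RLT, TaqMan qRT-PCR for CYP1A1; gain or loss vs DMSO.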

[2] = read-out: CFLAR gene, CFLAR (gene 8837); test: LTEA_HepaRG_CFLAR: Life Technologies and Expression Analysis (LTEA) Assay for CFLAR gene using HepaRG (AID 2283455)
Summary of the method: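 HepaRG cells were plated for 48 h, switched to serum-free induction medium, then exposed in duplicate for 48 h to 8 concentrations (top 100 uM, half-log steps, 0.5% DMSO). CFLAR mRNA was measured by qRT-PCR, normalized to ACTB, GAPDH and POLR2A.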

[3] = read-out: Forkhead box O1 (FOXO1), FOXO1 (gene 2308); test: LTEA_HepaRG_FOXO1: Life Technologies and Expression Analysis (LTEA) Assay for Forkhead box O1 (FOXO1) using HepaRG (AID 2283456)
Summary of the method: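 Differentiated human HepaRG cells in serum-free induction medium were exposed in duplicate for 48 h to eight half-log concentrations (top 100 uM, 0.5% DMSO). FOXO1 mRNA was measured by TaqMan qRT-PCR, normalised to ACTB, GAPDH and POLR2A, and fitted bidirectionally against DMSO.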

[4] = read-out: growth arrest and DNA damage 45 (GADD45A), GADD45A (gene 1647); test: LTEA_HepaRG_GADD45A: Life Technologies and Expression Analysis (LTEA) Assay for growth arrest and DNA damage 45 (GADD45A) using HepaRG (AID 2283458)
Summary of the method: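 Differentiated HepaRG cells were exposed in duplicate for 48 h in serum-free induction medium to 8-point half-log concentrations up to 100 uM in 0.5% DMSO. GADD45A mRNA was measured by TaqMan qRT-PCR, normalized to ACTB, GAPDH and POLR2A, with bidirectional fitting versus DMSO.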

[5] = read-out: Forkhead box O3 (FOXO3), FOXO3 (gene 2309); test: LTEA_HepaRG_FOXO3: Life Technologies and Expression Analysis (LTEA) Assay for Forkhead box O3 (FOXO3) using HepaRG (AID 2283459)
Summary of the method: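 Differentiated human HepaRG cells in serum-free induction medium were exposed in duplicate for 48 h to eight half-log concentrations up to 100 uM in 0.5% DMSO. FOXO3 mRNA was quantified by qRT-PCR, normalized to ACTB, GAPDH and POLR2A, with bidirectional fitting versus DMSO.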

[6] = read-out: ABC Transporter (ABCB1), ABCB1 (gene 5243); test: LTEA_HepaRG_ABCB1: Life Technologies and Expression Analysis (LTEA) Assay for ABC Transporter (ABCB1) using HepaRG (AID 2283460)
Summary of the method: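 Differentiated human HepaRG cells, plated 48 h then switched to serum-free induction medium, were exposed in duplicate to eight half-log concentrations up to 100 uM in 0.5% DMSO for 48 h. ABCB1 mRNA was measured by TaqMan qRT-PCR, normalized to ACTB/GAPDH/POLR2A.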

[7] = read-out: growth arrest and DNA damage 45 (GADD45B), GADD45B (gene 4616); test: LTEA_HepaRG_GADD45B: Life Technologies and Expression Analysis (LTEA) Assay for growth arrest and DNA damage 45 (GADD45B) using HepaRG (AID 2283461)
Summary of the method: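 HepaRG, ~100,000 cells/well, 48 h plating; serum-free induction medium; cpd 100 uM top, half-log x8, 0.5% DMSO, duplicate, 48 h; lysis in RLT, RNA isolation, qRT-PCR; norm ACTB/GAPDH/POLR2A; bidirectional fit vs DMSO.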

[8] = read-out: ABC Transporter (ABCC3), ABCC3 (gene 8714); test: LTEA_HepaRG_ABCC3: Life Technologies and Expression Analysis (LTEA) Assay for ABC Transporter (ABCC3) using HepaRG (AID 2283462)
Summary of the method: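 Human HepaRG, 48 h dosing, 8-pt half-log series from 100 uM, 0.5% DMSO vehicle, duplicates. ABCC3 mRNA by TaqMan qRT-PCR, housekeeping-normalized; bidirectional curve fit vs DMSO.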

[9] = read-out: ABC Transporter (ABCB11), ABCB11 (gene 8647); test: LTEA_HepaRG_ABCB11: Life Technologies and Expression Analysis (LTEA) Assay for ABC Transporter (ABCB11) using HepaRG (AID 2283463)
Summary of the method: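 Differentiated human HepaRG cells were exposed for 48 h in serum-free induction medium to eight half-log concentrations up to 100 uM in 0.5% DMSO. ABCB11 mRNA was quantified by qRT-PCR, normalized to ACTB, GAPDH and POLR2A, and fitted bidirectionally versus DMSO.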

[10] = read-out: ABC Transporter (ABCC2), ABCC2 (gene 1244); test: LTEA_HepaRG_ABCC2: Life Technologies and Expression Analysis (LTEA) Assay for ABC Transporter (ABCC2) using HepaRG (AID 2283464)
Summary of the method: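 HepaRG, 48 h post-plating; serum-free induction medium; cpd 8-pt, 100 uM top, half-log, 0.5% DMSO, duplicate, 48 h. Readout: ABCC2 mRNA by qRT-PCR, norm. ACTB/GAPDH/POLR2A. Bidirectional fit vs DMSO baseline.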

[11] = read-out: ATP-citrate lyase (ACLY), ACLY (gene 47); test: LTEA_HepaRG_ACLY: Life Technologies and Expression Analysis (LTEA) Assay for ATP-citrate lyase (ACLY) using HepaRG (AID 2283466)
Summary of the method: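 Differentiated human HepaRG cells in serum-free induction medium exposed 48 h, in duplicate, to eight half-log concentrations from 100 uM top in 0.5% DMSO; ACLY mRNA measured by qRT-PCR, normalized to ACTB, GAPDH, POLR2A, fitted bidirectionally versus DMSO.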

[12] = read-out: Peroxisomal acyl-coenzyme A oxidase 1 (ACOX1) gene, ACOX1 (gene 51); test: LTEA_HepaRG_ACOX1: Life Technologies and Expression Analysis (LTEA) Assay for Peroxisomal acyl-coenzyme A oxidase 1 (ACOX1) gene using HepaRG (AID 2283467)
Summary of the method: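 Differentiated human HepaRG cells were exposed in duplicate for 48 h in serum-free induction medium to eight half-log concentrations up to 100 uM in 0.5% DMSO. ACOX1 mRNA was then quantified by TaqMan qRT-PCR, normalized to ACTB, GAPDH and POLR2A.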

[13] = read-out: Alkaline Phosphatase, Placental (ALPP) gene, ALPP (gene 250); test: LTEA_HepaRG_ALPP: Life Technologies and Expression Analysis (LTEA) Assay for Alkaline Phosphatase, Placental (ALPP) gene using HepaRG (AID 2283468)
Summary of the method: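 HepaRG, 48 h plating then 48 h dosing, serum-free induction medium, 0.5% DMSO. 8 conc, half-log, max 100 uM, duplicates. Endpoint: ALPP transcript by qRT-PCR, housekeeping-normalized; gain or loss fitted vs DMSO.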

[14] = read-out: Bcl-2 (BAD) gene, BAD (gene 572); test: LTEA_HepaRG_BAD: Life Technologies and Expression Analysis (LTEA) Assay for Bcl-2 (BAD) gene using HepaRG (AID 2283469)
Summary of the method: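 Differentiated human HepaRG cells in serum-free induction medium were exposed in duplicate for 48 h to eight concentrations (top 100 uM, half-log steps, 0.5% DMSO). BAD mRNA was quantified by qRT-PCR normalised to ACTB, GAPDH and POLR2A, with bidirectional fitting versus DMSO.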

[15] = read-out: Bcl-2 (BAX) gene, BAX (gene 581); test: LTEA_HepaRG_BAX: Life Technologies and Expression Analysis (LTEA) Assay for Bcl-2 (BAX) gene using HepaRG (AID 2283470)
Summary of the method: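 Differentiated human HepaRG cells, plated 48 h then switched to serum-free induction medium, were exposed 48 h to 8 half-log concentrations up to 100 uM in 0.5% DMSO; BAX mRNA measured by qRT-PCR, normalized to ACTB, GAPDH, POLR2A.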

[16] = read-out: adenosine kinase (ADK) gene, ADK (gene 132); test: LTEA_HepaRG_ADK: Life Technologies and Expression Analysis (LTEA) Assay for adenosine kinase (ADK) gene using HepaRG (AID 2283471)
Summary of the method: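 Differentiated HepaRG cells dosed 48 h in serum-free induction medium, 0.5% DMSO vehicle, eight half-log concentrations from 100 uM, in duplicate. ADK mRNA by TaqMan qRT-PCR normalised to ACTB, GAPDH, POLR2A; bidirectional fit versus DMSO.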

[17] = read-out: Alpha-fetoprotein (AFP) gene, AFP (gene 174); test: LTEA_HepaRG_AFP: Life Technologies and Expression Analysis (LTEA) Assay for Alpha-fetoprotein (AFP) gene using HepaRG (AID 2283472)
Summary of the method: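 Human HepaRG cells plated 48 h, then switched to serum-free induction medium and exposed in duplicate for 48 h to 8-point half-log series from 100 uM in 0.5% DMSO. AFP mRNA by qRT-PCR, normalized to ACTB, GAPDH, POLR2A; bidirectional fit versus DMSO.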

BCL2L11 (gene 10018) = test: LTEA_HepaRG_BCL2L11: Life Technologies and Expression Analysis (LTEA) Assay for Bcl-2 (BCL2L11) gene using HepaRG (AID 2283473)
Summary of the method: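 Read-out is BCL2L11 transcript level by qRT-PCR, normalized to three housekeeping genes and fitted bidirectionally against 0.5% DMSO vehicle. HepaRG cells received chemicals for 48 h in serum-free induction medium, 100 uM down in half-log dilutions.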

CNC(=O)ON=C(C)SC
outcome [1]: inactive
outcome [2]: inactive
outcome [3]: inactive
outcome [4]: inactive
outcome [5]: inactive
outcome [6]: inactive
outcome [7]: inactive
outcome [8]: inactive
AC50 [9]: 16.7 µM (active)
outcome [10]: inactive
outcome [11]: inactive
outcome [12]: inactive
outcome [13]: inactive
outcome [14]: inactive
outcome [15]: inactive
outcome [16]: inactive
outcome [17]: inactive
outcome (BCL2L11 (gene 10018)): inactive

CCCCSP(=O)(SCCCC)SCCCC
AC50 [1]: 27.6 µM (active)
outcome [2]: inactive
outcome [3]: inactive
outcome [4]: inactive
outcome [5]: inactive
AC50 [6]: 50 µM (active)
outcome [7]: inactive
outcome [8]: inactive
AC50 [9]: 73.9 µM (active)
outcome [10]: inactive
outcome [12]: inactive
outcome [13]: inactive
outcome [14]: inactive
outcome [15]: inactive
outcome [16]: inactive
AC50 [17]: 50 µM (active)
outcome (BCL2L11 (gene 10018)): inactive

CCOP(=S)(OCC)SCCSCC
outcome [1]: inactive
outcome [2]: inactive
outcome [3]: inactive
outcome [4]: inactive
outcome [5]: inactive
AC50 [6]: 0.0511 µM (active)
outcome [7]: inactive
outcome [8]: inactive
outcome [9]: inactive
outcome [10]: inactive
outcome [12]: inactive
outcome [13]: inactive
outcome [14]: inactive
outcome [15]: inactive
outcome [16]: inactive
outcome [17]: inactive
outcome (BCL2L11 (gene 10018)): inactive

CC(C)N(C(=O)SCC(Cl)=C(Cl)Cl)C(C)C
AC50 [1]: 67.5 µM (active)
outcome [2]: inactive
outcome [3]: inactive
outcome [4]: inactive
outcome [5]: inactive
outcome [6]: inactive
outcome [7]: inactive
outcome [8]: inactive
outcome [9]: inactive
outcome [10]: inactive
outcome [12]: inactive
outcome [13]: inactive
outcome [14]: inactive
outcome [15]: inactive
outcome [16]: inactive
outcome [17]: inactive
outcome (BCL2L11 (gene 10018)): inactive
